# Shown are actives, neighbours in structure and some others; about 11% of the full set was active somewhere.
# ALDH1A1 inh: blocks purified human ALDH1A1 activity; Purified ALDH1A1, NADH fluorescence, propionaldehyde substrate; Potency, µM (titrated, usually from 75.3 µM), without a hit: at the top dose activity, negative = inhibition, actives largely listed as inhibitors; 220,000 tested, 7.3% active; active = well fitted inhibition curve with a large enough effect, not every such curve was filed as active; inconclusive = small, poorly fitted or top-dose-only effect, or another doubt; inactive = no such curve, though single readings can be large or run the other way;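 note: potency is the fitted concentration of half-maximal effect; plate controls were no enzyme wells and a reference inhibitor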
# Target sequence (P00352 whole entry, looked up): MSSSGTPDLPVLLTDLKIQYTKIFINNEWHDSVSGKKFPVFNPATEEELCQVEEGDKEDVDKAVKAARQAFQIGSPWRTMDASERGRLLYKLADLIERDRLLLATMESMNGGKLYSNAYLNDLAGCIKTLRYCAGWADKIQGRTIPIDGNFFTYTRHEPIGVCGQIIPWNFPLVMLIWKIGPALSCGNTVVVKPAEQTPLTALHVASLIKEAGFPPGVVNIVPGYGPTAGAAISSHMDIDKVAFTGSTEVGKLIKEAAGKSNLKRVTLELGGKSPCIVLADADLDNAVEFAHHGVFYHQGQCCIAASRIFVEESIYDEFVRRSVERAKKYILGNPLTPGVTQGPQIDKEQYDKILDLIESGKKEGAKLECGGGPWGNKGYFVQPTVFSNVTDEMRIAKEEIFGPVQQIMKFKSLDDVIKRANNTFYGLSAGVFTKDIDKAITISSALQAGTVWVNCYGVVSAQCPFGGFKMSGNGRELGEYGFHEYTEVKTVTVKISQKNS
# IMPase Li inh: IMPase inhibition in cells with lithium potentiation. CHO-M1 cells, IP1 TR-FRET (IP-One), carbachol + lithium. Potency, µM (top dose mostly 59.4 µM), for the others: top-dose activity, negative = IMPase inhibition, actives largely listed as inhibitors. 210,000 tested, 0.35% active;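 note: IP1 builds up when IMPase is blocked and the TR-FRET signal falls; potency is the fitted concentration of half-maximal effect; plate controls were basal vehicle for no effect and high inhibitor control for full effect; nearly all actives have a fitted effect of over 50% in size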
#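 Steps: plate 2000 CHO-M1 cells per well and culture 16–30 h; add compound and lithium; incubate 30 min, 37C; add d2-IP1 tracer and Eu cryptate anti-IP1 antibody in lysis buffer; read after 10 min at room temperature.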
# NPSR antagonist: neuropeptide S receptor (human) antagonism, cAMP. Q6W5P4. CHO-NPSR cells, cAMP TR-FRET, antagonist mode. Potency, µM (doses to about 38.3 µM), without a hit: at the highest dose activity change, negative = inhibition, usual class: inhibitors. 220,000 tested, 1% active. AID 1461; note: potency is the fitted concentration of half-maximal effect; nearly all actives have a fitted effect of over 50% in size
# HPGD block: HPGD (human) dehydrogenase inhibition; P15428; purified HPGD, NADH fluorescence kinetic, PGE2 substrate; Potency, µM, for the others: at the highest dose activity change, negative = inhibition, usual class: inhibitors; 150,000 tested, 4.3% active; AID 894; active = well fitted inhibition curve with a large enough effect, not every such curve was filed as active; inconclusive = small, poorly fitted or top-dose-only effect, or another doubt; inactive = no such curve, though single readings can be large or run the other way; note: potency is the fitted concentration of half-maximal effect
# Target sequence (P15428 whole entry, looked up): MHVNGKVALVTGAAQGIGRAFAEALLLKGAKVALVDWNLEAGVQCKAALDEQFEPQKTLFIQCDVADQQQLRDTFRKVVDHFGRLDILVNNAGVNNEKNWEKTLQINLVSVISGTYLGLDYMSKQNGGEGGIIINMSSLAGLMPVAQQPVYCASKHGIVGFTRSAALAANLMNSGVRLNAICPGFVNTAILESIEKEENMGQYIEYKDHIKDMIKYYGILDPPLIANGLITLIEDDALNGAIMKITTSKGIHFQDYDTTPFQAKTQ
#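 20 nM HPGD preincubated 15 min at room temperature with compound in 50 mM Tris-HCl pH 8, 0.01% Tween 20. Started with 1 mM NAD+ and 30 uM prostaglandin E2; NADH fluorescence (360/450 nm) read 5 times over 30-s intervals, last minus first.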
# IMPase inh: cell-permeable inhibitors of inositol monophosphatase (IMPase). 120,000 tested, under 10 active. inhibition (IP1 accumulation), % at 46.1 µM. CHO-M1 cells, IP1 accumulation, HTRF TR-FRET ratio. P97697. AID 901; active = well fitted curve in the direction sought with a large enough effect in the signal ratio, not every such curve was filed as active; inconclusive = small, poorly fitted or top-dose-only effect, or a change in a side signal; inactive = no such curve, though single readings can be large or run the other way; the % refers to the signal ratio;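 note: cells stimulated with carbachol in lithium chloride buffer; plate controls were DMSO basal wells for no effect and reference inhibitor wells for full effect; higher means more IMPase inhibition seen as more IP1 and lower FRET ratio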
#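 Elevated IP1 in lysates lowers TR-FRET signal (665/620 ratio and 620 channel reported). Cells were CHO-M1, given carbachol (50 uM as added) plus 50mM LiCl, pH 7.4, 30 min, 37C; compounds titrated up to 46 uM; AC50 by Hill equation.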
# PNC inhibitor: perinucleolar compartment assembly inhibition; PC3M PTB-GFP, PNC prevalence imaging, 16 h; stronger effect = lower value; activity change (PNC), negative = inhibition, % at 10 µM; 140,000 tested, 3.1% active; AID 2417;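 active = readout at or below -70, meaning at least 70% loss of cells showing the perinucleolar compartment, a nuclear body marking cancer cells; inconclusive = readout between -30 and a set limit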;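 note: plate controls were DMSO wells for no effect and camptothecin positive control wells for full effect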
#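 Compounds are pinned in duplicate onto adhered PC3M cells stably expressing GFP-tagged PTB and incubated 16 h at 37 C. Cells are then fixed, nuclei stained with Hoechst, and PNC-positive cells counted.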
# Starred values were filed as active, the others as inactive; ? = inconclusive; . = not tested or not shown; ! = not confirmed by another sample; [ ] = remark or other dose. Unless noted, calls come from the whole dose curve; as a rule, active = well fitted curve in the direction sought with a large enough effect; inconclusive = small, poorly fitted or top-dose-only effect, or another doubt; inactive = no such curve, though single readings can be large; an effect the other way counts as inactive or inconclusive. Unless noted, % is set by controls: 0 for no effect and ±100 for the full control effect.
SMILES,ALDH1A1 inh,IMPase Li inh,NPSR antagonist,HPGD block,IMPase inh,PNC inhibitor
C=CCn1c(/N=C/c2ccc3c(c2)OCO3)nc2ccccc21,?,9%,10%[46.1 µM],-16%,-5,333
COc1ccc(-c2nsc(SCC(=O)NCC3CCCO3)n2)cc1 (configuration not stated),25µM*,-10%,-11%,.,.,.
COc1ccc2c(c1)CC/C(=C\C=C\c1ccccc1)C2=O,28µM*,12%,-24%[46.1 µM],-21%,.,-17
O=C(NN1c2ccccc2CCc2ccccc21)c1ccccc1Br,8%,20%[38.3 µM],-16%[46.1 µM],-7%,10,?
O=C(NCC(c1ccco1)N1CCCC1)c1ccccc1F (configuration not stated),2%,29%[38.3 µM],4%[46.1 µM],-6%,7,?
CC(C)(Oc1ccc(Cl)cc1)C(=O)NC1CCSC1=O (configuration not stated),0%,5%,-14%[46.1 µM],-7%,1,-10
CC(/C=N/Nc1nc(C)cc(C)n1)=C\c1ccc(C(C)C)cc1,6%,1%,-44%,-11%,.,-114*
COc1cccc(Cn2nnc(C(=O)NCc3ccc(F)cc3)c2N)c1,4%,4%[38.3 µM],-8%[46.1 µM],-4%,2,18
CC(C)OC(=O)CSc1nnc(COc2ccc([N+](=O)[O-])cc2)n1C,-2%,3%,6%,.,.,.
Oc1cccc2ccc(/C=C/c3cccs3)nc12,5%,7%[38.3 µM],-18%[46.1 µM],-12%,5,-4
COc1cc(/C=C2/C(=O)NN(c3cccc(C)c3)C2=O)cc([N+](=O)[O-])c1O,?,16%,-50%,.,.,.
CCOc1ccc(NC(=O)CSc2nnc(Cc3cccn3C)n2-c2ccc(OC)cc2)cc1,4µM*,1%[38.3 µM],-16%[46.1 µM],-9%,-6,-2
Nc1ncn(-c2ncc(C(F)(F)F)cc2Cl)n1,-1%,4%,-23%,.,.,.
COc1cc(-c2nnc(-c3cc(OC)c(OC)c(OC)c3)o2)cc(OC)c1OC,?,6%,5%[46.1 µM],?,-6,-100*
O=c1oc(-c2ccccc2)nc2sc3c(c12)CCCC3,?,28%[38.3 µM],-19%[46.1 µM],?,1,1
C=CCN1C(=O)[C@]2(c3ccccc31)C1CCCC=C1C(C#N)=C(N)C2(C#N)C#N (some centres not stated),4µM*,2%[38.3 µM],-13%[46.1 µM],-10%,10,-11
Cc1cc(C(=O)N2CCN(S(C)(=O)=O)CC2)sc1-c1ccccc1,10%,-27%[38.3 µM],?,-6%,2,-3
COc1ccc(CC(=O)NC2CCN(Cc3nnnn3C(C)(C)C)CC2)cc1OC,25µM*,25%[38.3 µM],-8%[46.1 µM],-6%,0,?
O=C(O)Cn1c(O)c(C=Nc2ccccc2)sc1=S,28µM*!,28%[38.3 µM],-10%[46.1 µM],?,19,16
CCOC(=O)c1c(CSC(=N)N)n(C)c2cc(Br)c(OC(C)=O)cc12,.,.,-32%,.,.,.
Cc1ccccc1-n1c(SCC(=O)NC(N)=O)nc2sc(-c3ccccc3)cc2c1=O,?,11µM*,-38%,?,.,9
Cc1ccc(-n2c(C)cc(C(=O)COC(=O)c3ccc[nH]c3=O)c2C)cc1,14%,-3%,-5%,-5%,.,-82*
Cc1cc(=O)oc2c1ccc1oc(/C(=N/O)c3ccccc3)c(C)c12,?,47%[38.3 µM],?,13µM*,22,38
CS(=O)(=O)N(CC(N)=O)Cc1ccc(Cl)cc1,3%,20%[38.3 µM],-3%[46.1 µM],-6%,7,-27
Cc1ccccc1-n1c(=O)cc(N2CCc3ccccc32)[nH]c1=O,?,23%[38.3 µM],-10%[46.1 µM],-21%,-1,-108*
SMILES,ALDH1A1 inh,IMPase Li inh,NPSR antagonist,HPGD block,IMPase inh,PNC inhibitor
CCOC(=O)CSC1=NC(=O)/C(=C\c2ccc(OC(C)=O)cc2)S1,-7%,7%[38.3 µM],?,25µM*,-8,4
O=C(NCc1cccs1)c1cnn2cccnc12,-16%,22%[38.3 µM],0%[46.1 µM],?,-10,21
NNc1ccccc1C(F)(F)F,18µM*,6%,-4%,.,.,.
Cc1cc(C)n(-c2nc3c(c(=O)[nH]c(=O)n3C)n2CC(O)c2ccccc2)n1 (configuration not stated),?,-3%[38.3 µM],9%[46.1 µM],-21%,2,?
CC1CCN(c2cc(N3CCN(C(=O)c4ccc(F)c(F)c4)CC3)c([N+](=O)[O-])cc2F)CC1,-6%,6%,-56%,-5%,.,?
CC(O)Cn1cnc2c1c(=O)n(C)c(=O)n2C (configuration not stated),5%,-7%,27%,0%,.,-115*
Cc1nn(Cc2ccccc2)c(Cl)c1C(=O)OCc1nnc(-c2ccccc2)o1,2%,13%[38.3 µM],-28%[46.1 µM],13µM*,19,-13
Cc1ccccc1NS(=O)(=O)c1cccc(-c2nnc(-c3ccccc3)o2)c1,-8%,9%[38.3 µM],?,?,5,-5
O=Nc1c(O)n(Cc2ccc(Cl)cc2)c2ccccc12,26%,-9%[38.3 µM],-19%[46.1 µM],-29%,-2,74
Cc1ccccc1/C=C1\SC(=S)N(/N=C/c2cc([N+](=O)[O-])ccc2O)C1=O,0.4µM*,-3%,-4%,.,.,.
NC(N)=N/N=C/c1ccccc1Cl,.,.,10%[7.67 µM],.,.,.
CC(=O)NS(=O)(=O)c1ccc(NC(=S)NC(=O)C(C)C)cc1,4%,18%[38.3 µM],-1%[46.1 µM],0%,0,-8
O=C(Cc1cccc2ccccc12)NCC1CCCO1 (configuration not stated),4%,-5%[38.3 µM],-12%[46.1 µM],-18%,5,-13
Cc1cccc(NC(=O)COc2cccc3c2CCN(C)C3=O)c1C,?,-11%,-4%,.,.,.
COc1ccc2c(Cl)c(-c3nnc4n3CCCCC4)sc2c1,?,-5%[38.3 µM],-16%[46.1 µM],1µM*,2,3
CNc1ccc(Br)cc(C(=O)/C=C/c2cccc(OC)c2OC)c1=O,16µM*,20%,-12%[46.1 µM],14µM*,?,-22
COc1cccc(-n2nnnc2SCC(=O)Nc2nc3c(s2)CCCC3)c1,?,25%,2%[46.1 µM],25µM*,9,?
COc1ccc(C(=O)N/C(=C\c2cccc([N+](=O)[O-])c2)C(=O)Nc2cccc(C(=O)O)c2)cc1,13µM*,-6%,17%,.,.,.
NS(=O)(=O)c1ccc(CNS(=O)(=O)c2ccc(Cl)nc2)cc1,22µM*,6%,13%,.,.,.
O=Cc1cccc(OC(=O)c2ccc(Cl)cc2Cl)c1,-14%,14%[38.3 µM],4%[46.1 µM],16µM*,-11,48
NC(=O)CSCc1nc2ccccc2s1,7.9µM*,24%[38.3 µM],-11%[46.1 µM],?,-6,?
COc1cc(OC)cc(-c2nc3ccccc3c(=O)n2OC(=O)c2ccc(Br)cc2)c1,-4%,-5%,-30%,-16%,.,-116*
CC(C)c1ccc(C(=O)NCCCN(C)C)cc1,2%,1%,14%,14µM*,.,?
COc1ccc(OC)c(-n2nnnc2SCC(=O)NCc2ccc3c(c2)OCO3)c1,13µM*,28%[38.3 µM],-19%[46.1 µM],-9%,2,15
